Compound activity as filed in PubChem BioAssay.
Hits are enriched below; roughly 19% of the tested compounds scored in any of these assays.
TDP1 cell CPT: growth inhibition of DT40 Tdp1-/-;hTDP1 cells with camptothecin (screen for TDP1 inhibitors) | chicken DT40 Tdp1-/-;hTDP1 cells + 20 nM CPT, ATP luminescence, 48 h | Potency, µM (titrated, usually from 46.2 µM), usual class: inhibitors | 12% of 420,000 active; note: nearly all actives have a fitted effect of over 55% in size
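Chicken DT40 Tdp1-/- cells stably complemented with human TDP1 were seeded at 400 cells/well in medium containing 20 nM camptothecin, exposed to pin-transferred compounds, and grown at 37 °C for at least 48 hr. Viability was read as ATP luminescence.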
IL-1B inflam inh: blocks inflammasome-driven IL-1 beta release; AID 743279; 4.7% of 360,000 active; activity change, % at 57.5 µM; THP-1 LPS/ATP IL-1B secretion, AlphaLISA, 16 h; stronger effect = lower value; in the data active = activity change below about -50%; inconclusive = mostly about -30% to -49%
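Secreted IL-1B measured by AlphaLISA bead assay after 16 h compound exposure of THP-1 cells; compounds (final up to 57.5 uM) added 1 h before LPS (250 ng/mL) and ATP (1.25 mM) stimulation; lower signal means less secretion.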
HT1080 IDH1KD tx: kills HT-1080 cells with IDH1 knockdown; HT-1080 IDH1 knockdown viability, ATP luminescence, 48 h; Potency, µM (top dose mostly 46.1 µM), most hits filed as cytotoxic; 2% of 360,000 active
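Viability of IDH1-knockdown HT-1080 fibrosarcoma cells was assessed by CellTiter-Glo after 48 h at 37 °C with titrated compound; concentration-effect curves were classified by fit quality and response size.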
HT1080-NT tox: kills 2HG-producing HT-1080-NT fibrosarcoma cells | HT-1080-NT fibrosarcoma viability, CellTiter-Glo ATP luminescence, 48 h | Potency, µM (highest dose often 46.1 µM), usual class: cytotoxic | 1.6% of 360,000 active | AID 686970;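 note: NT is the 2HG producing partner of a matched IDH1 knockdown line; nearly all actives have a fitted effect of over 55% in size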
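Viability by CellTiter-Glo luminescence after 48 h compound exposure at 37C of HT-1080-NT cells (750/well, RPMI, 5% FBS). % activity scaled between DMSO wells and medium-only wells, then curve-fitted and categorized by curve class.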
DT40 TDP1 no CPT: qHTS for Inhibitors of human tyrosyl-DNA phosphodiesterase 1 (TDP1): qHTS in cells in absence of CPT | 15% of 420,000 active | AID 686978, 2013 | DT40 Tdp1-/- hTDP1 cells, no CPT, ATP luminescence, 48 h | Potency, µM (doses to about 46.2 µM), actives largely listed as inhibitors; note: nearly all actives have a fitted effect of over 55% in size
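Growth of hTDP1-complemented DT40 Tdp1-knockout cells is measured by ATP luminescence after at least 48 hr compound exposure at 37 °C, with DMSO substituting for the 20 nM CPT used in the parallel screen.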
Each line names hits and unclear results; the compound was inactive in the other large screens. Unless noted, calls come from the whole dose curve; as a rule, active = well fitted curve in the direction sought with a large enough effect; inconclusive = small, poorly fitted or top-dose-only effect, or another doubt; inactive = no such curve, though single readings can be large; an effect the other way counts as inactive or inconclusive.

Cc1cc2ccccn2c1C(=O)c1ccc(S(=O)(=O)N(C)C)cc1	TDP1 cell CPT 18µM, IL-1B inflam inh inconclusive, DT40 TDP1 no CPT 23µM
COc1ccc(C2CC(=O)c3cc(-c4nc(-c5cccc([N+](=O)[O-])c5)cs4)c(=O)n(-c4cccc(C)c4)c3C2)cc1 (stereo not drawn)	none (no result: IL-1B inflam inh, HT1080 IDH1KD tx, HT1080-NT tox)
Cc1sc(-n2c(C)cc(C=O)c2C)c(C(=O)O)c1C	none
O=C(Nc1ccc2c(c1)OCO2)c1cc(C2CCCN(C(=O)CCc3ccccc3)C2)on1 (stereo not drawn)	TDP1 cell CPT 21µM, HT1080 IDH1KD tx inconclusive, DT40 TDP1 no CPT inconclusive
CCOC(=O)/C=c1/s/c(=C/c2ccc3cc(OC)ccc3c2)c(=O)n1CC(=O)NCc1ccc2c(c1)OCO2	TDP1 cell CPT 5.8µM, DT40 TDP1 no CPT 9.2µM
Cc1cc(C)cc(NC(=O)c2oc3ccccc3c2COc2ccccc2)c1	TDP1 cell CPT inconclusive, DT40 TDP1 no CPT 21µM
CC(=O)Nc1ccc(Cl)cc1C(=O)O	none
Cc1ccc(S(=O)(=O)Cc2ccccc2Cl)cc1	TDP1 cell CPT inconclusive, HT1080 IDH1KD tx inconclusive, DT40 TDP1 no CPT 21µM
CN(C)C(CNC(=O)c1cc(S(=O)(=O)N(C)c2ccc(F)cc2)ccc1Cl)c1cccs1 (stereo not drawn)	TDP1 cell CPT 5.8µM, DT40 TDP1 no CPT 5.8µM
COc1cccc(NC(=O)N(Cc2c[nH]c3ccccc23)C2CCCCC2)c1	TDP1 cell CPT 8.2µM, DT40 TDP1 no CPT 18µM (no result: IL-1B inflam inh, HT1080 IDH1KD tx, HT1080-NT tox)
COc1ccc(Nc2ncc(C(=O)N3CCN(c4ccc(F)cc4)CC3)c3ccccc23)cc1	TDP1 cell CPT 23µM, IL-1B inflam inh -59, DT40 TDP1 no CPT 5.2µM
COc1ccc(Cc2noc(=O)[nH]2)cc1	none
CC(=O)Nc1ccc(-c2ccnc3c2CC(C)(C(=O)Nc2ccc(Cl)cc2)O3)cc1 (stereo not drawn)	TDP1 cell CPT inconclusive, IL-1B inflam inh -53, HT1080 IDH1KD tx inconclusive, HT1080-NT tox inconclusive
COc1ccc(S(=O)(=O)NCc2cc(-c3ccccc3Cl)no2)cc1	none
CC(C)c1onc(C(=O)N2CCN(c3ccc(F)cc3)CC2)c1[N+](=O)[O-]	none
COc1ccc(CN2CCN(C(C)=O)CC2)cc1OC1CCN(C(=O)c2ccc3ccccc3n2)CC1	none (no result: IL-1B inflam inh, HT1080 IDH1KD tx, HT1080-NT tox)
N[C@@H](Cc1ccc(O)c(O)c1)C(=O)O	IL-1B inflam inh -107
O=C(CSc1nnc(Cc2ccccc2)o1)Nc1ccc(N2CCOCC2)cc1	none
CC(O)(c1ccccc1)c1nc(/C=C/c2ccccc2)cs1 (stereo not drawn)	TDP1 cell CPT inconclusive, HT1080 IDH1KD tx inconclusive, HT1080-NT tox inconclusive, DT40 TDP1 no CPT inconclusive
O=C(c1ccc2c3n(nc2c1)-c1ccccc1CO3)N1CCOCC1	TDP1 cell CPT 8.2µM, HT1080 IDH1KD tx 23µM, HT1080-NT tox 8.2µM, DT40 TDP1 no CPT 9.2µM
O=C(Nc1nc2n(n1)C(c1ccccc1)C=C(c1ccccc1)N2)c1ccco1 (stereo not drawn)	none
CCCCNc1c(-c2ccc(OC)c(SC3CCCCC3)c2)nc2ccc(C)cn12	TDP1 cell CPT 5.8µM, IL-1B inflam inh -58.8, HT1080 IDH1KD tx inconclusive, HT1080-NT tox inconclusive, DT40 TDP1 no CPT 8.2µM
CCN(CC)c1ccc(C(=O)O)cc1	none
Cc1ccc(-n2c(-c3ccccc3)c[n+]3c2CCc2ccccc2-3)c(C)c1	TDP1 cell CPT 0.206µM, IL-1B inflam inh -99.5, HT1080 IDH1KD tx inconclusive, HT1080-NT tox 23.1µM, DT40 TDP1 no CPT 0.0366µM
CCCCOc1ccc(C(=O)N2CCNC(=O)C2)cc1	none
CC(Oc1ccc(Cl)cc1)C(=O)Nc1sccc1C(N)=O (stereo not drawn)	TDP1 cell CPT inconclusive, IL-1B inflam inh -62.4, DT40 TDP1 no CPT 16.4µM
